Consider 97 compounds from ChEMBL document CHEMBL3988442, “University of Dundee, Small-Polar-MMV Screening Library” (2021).

Hit rate of the full screen: of about 48,000 compounds, about 13,000 (27%) showed an effect of 50% or more. The list shows a part of the results.

The subject of the assay is Wolbachia pipientis. Nature of the assay: Anti-Wolbachia Cell-Based Screen. Format: functional. Further details: scale not given: in the data most compounds retested in dose-response had high values. To be noted: 5 µM.
Regarding `CC1CCN(Cc2cc(=O)[nH]c(=O)[nH]2)CC1`, the “Percent Effect” value is given as -40.44%.
Then `CCOC(=O)C1CN(C(=O)C2CCOCC2)Cc2ncn(CC)c21` (configuration not stated), with 3.509%.
As for `Cc1cnc(C(=O)N(C)Cc2nc(-c3ccccn3)no2)cn1`, the “Percent Effect” value is -1.871%.
The figure for `Cc1cc(CN2CCCC2c2c(C)nn(C)c2Cl)no1` (configuration not stated) is 7.779%.
Then `CCCC(=O)N1CCC(Nc2nc(O)cc(-c3ccsc3)n2)CC1`, with 101%; and `COc1ccc(C(=O)NCCN2CCC(c3cccs3)CC2)cc1OC`, with 108.4%; and `CCc1ccc(C(COC)NC(=O)c2ccc(O)nc2)o1` (configuration not stated), with -6.31%.
Then `CCNc1ncc(CN2C[C@H]3CC[C@@H]2CN(C(=O)C2CCC2)C3)cn1`, with -9.372%; and `C[C@H](O)CNc1cc(-c2ccncc2)ncn1`, with 115%; and `CC(C)(C)C(=O)N1CCCC1c1nc(O)cc(-c2ccccn2)n1` (configuration not stated), with -2.189%.
Turning to `Cc1ccccc1-c1cncc(C2CCN(C)CC2)n1`, the “Percent Effect” value is given as -14.26%.
The figure for `CC(c1cccc(F)c1)N1CCN(Cc2nccn2C)CC1` (configuration not stated) is 119.5%; for `CCOc1c(Br)cc(C2C3=C(COC3=O)Nc3[nH]nc(C)c32)cc1OC` (configuration not stated) it is -13.27%; for `Cc1[nH]c2ccccc2c1-c1ccnc(NCCN2CCCCC2)n1` it is 107.1%.
The figure for `CN(C)CCN1CCOCC2(CCCN(C(=O)c3cccn3C)C2)C1.O=C(O)C(F)(F)F.O=C(O)C(F)(F)F` (configuration not stated) is -8.448%.
The figure for `COc1c(CNCc2cccc(CN3CCOCC3)c2)c(C)nn1C` is -5.316%; for `COc1cccc(C(=O)N(C)C(C)c2c(C)n[nH]c2C)c1OC` (configuration not stated) it is -15.68%; for `CC(C)(C)OC(=O)N1CSC[C@@H]1C(=O)NCc1cccc(C#N)c1` it is -10.68%.
In the case of `O=C(O)C(F)(F)F.c1ccc(C[C@H]2CN(C3CCOCC3)CC[C@H]2OCC2CC2)cc1`, the “Percent Effect” value is -4.378%.
Then `COC(=O)c1cccc(C(=O)N2CCN(c3ccc(OC)cc3)CC2)n1`, with 142.3%; and `CC(=O)NCC(=O)N1CCn2cc(CN3CCN(C)CC3)nc2C1.O=C(O)C(F)(F)F.O=C(O)C(F)(F)F`, with -9.16%; and `CS(=O)(=O)CCOCCNc1ccc(Br)cn1`, with -8.426%.
The figure for `COc1ccccc1CC(=O)N1CCC(NCc2cccnc2)CC1` is -3.091%; for `COCCC(=O)N1C[C@H]2CC[C@@H]1CN(C1Cc3ccccc3C1)C2` it is 12.41%.
As to `CN(Cc1ccco1)C(=O)CN1CCCCC1Cn1cccn1` (configuration not stated), the “Percent Effect” value is reported as 4.659%.
Then `O=C(CCN1CCOC(Cn2cccn2)C1)NC1CCCC1` (configuration not stated), with 3.251%; and `O=C(c1ccc[nH]1)N1C[C@H]2CC[C@@H]1CN(c1ncccn1)C2`, with -10.43%; and `Cc1nc(CN2C(=O)C[C@H]3[C@H]2CCN3C2CCOCC2)cs1.O=C(O)C(F)(F)F`, with -10.54%.
As to `CCC(C(=O)NC)N(c1cccc(C)c1)S(C)(=O)=O` (configuration not stated), the “Percent Effect” value is 11.36%.
Then `O=C(CC(F)(F)F)N1C[C@H]2CC[C@@H]1CN(Cc1ccccc1)C2`, with -26.8%; and `NC(=O)C1(c2cnccn2)CCCN1Cc1ccc(Cl)cc1` (configuration not stated), with 127.2%; and `O=C(c1ccsc1)N1CCc2c(CNc3ncccn3)n[nH]c2C1`, with -3.042%.
On to `O[C@H]1CN(c2nc(-c3ccccc3)no2)C[C@@H]1N1CCOCC1`, for which the “Percent Effect” value is 10.35%.
Then `Fc1cnccc1CN1CCCC2(CCN(c3ncccn3)CC2)C1.O=C(O)C(F)(F)F`, with -3.022%.
The figure for `Cn1cc(CN2C[C@@H]3CCCO[C@@H]3[C@H](NC(=O)CC3CC3)C2)cn1.O=C(O)C(F)(F)F` is -5.365%; for `c1nc2c(c(C3CC3)n1)CCN(Cc1ccoc1)CC2` it is -6.028%; for `COC(C)c1cccc(NCc2cccs2)c1` (configuration not stated) it is 2.749%.
Then `COc1cc(N2CCC3(CC2)CC(N2CCOCC2)C3)ncn1.O=C(O)C(F)(F)F`, with -37.73%; and `CN(C)c1ccnc(C2CCCN2)n1.Cl` (configuration not stated), with 126.4%.
Consider `Cc1csc(CN(C)CCCOc2cccc(C#N)c2)n1`, for which the “Percent Effect” value is listed as 1.685%.
Turning to `CC(NC(=O)Cc1ccon1)c1ccc(OCC2CC2)c(F)c1` (configuration not stated), the “Percent Effect” value was 0.6015%.
Then `CCN(CC1CCOC1)C(=O)c1ccccc1NS(=O)(=O)CC` (configuration not stated), with 0.4037%; and `O=C(c1ccc(C2CCCN2)s1)N1CCC2(CCCO2)CC1` (configuration not stated), with 16.77%.
`Cn1cnnc1C1CCCN(C(=O)NCCc2ccccn2)C1` (configuration not stated): the “Percent Effect” value stood at -4.673%.
The figure for `COc1ccc(C(=O)N2CC[C@@H]3[C@H](CC2)N(C)CCS3(=O)=O)cc1.O=C(O)C(F)(F)F` is 3.653%; for `N#Cc1cnc2ccccc2c1N1CCN(C(=O)C2CCC2)CC1` it is 4.022%.
Then `Cc1ccn(-c2ccc(NCc3ccccc3F)nn2)n1`, with -4.619%; and `CN1CC[C@H](N(Cc2ccccc2)CC2CC2)C[C@H](O)C1`, with 101.2%; and `Cc1cc(C(=O)N2CCC3(CC2)C(=O)N(C)CCN3CC(C)C)c(C)o1.O=C(O)C(F)(F)F`, with 105.2%.
`COc1ccc(N2CCN(C(=O)CCCc3cn[nH]c3)CC2=O)cc1`: the “Percent Effect” value was -15.55%.
The figure for `COc1c(CNC2CCOc3c(F)cccc32)c(C)nn1C` (configuration not stated) is -5.109%; for `Cn1ncc(NC(=O)Cn2cc(-c3ccc(F)cn3)cn2)n1` it is 2.479%.
As to `C=C(C)COc1cccc(CNCCc2c[nH]cn2)c1`, the “Percent Effect” value is -1.571%.
Then `Cc1noc(C)c1C(=O)N(Cc1ccsc1)CC1CCCO1` (configuration not stated), with -86.84%; and `CN1C[C@@H](COCC2CC2)[C@H]2CCN(Cc3ccco3)CC[C@H]2C1=O.O=C(O)C(F)(F)F`, with -15.86%; and `O=C1CC(c2ccc(C(=O)O)cc2)c2ncn(-c3cccc(Cl)c3)c2N1` (configuration not stated), with -0.6524%.
Then `Cc1ncsc1CN1C[C@@H]2CCCO[C@@H]2[C@H](N(C)C(C)C)C1.O=C(O)C(F)(F)F.O=C(O)C(F)(F)F`, with -15.14%; and `CC(C)C(=O)NC1CCCN(C(=O)c2cc(Cl)ccc2O)C1` (configuration not stated), with 122.5%; and `COCCNC(=O)CN(C)C(C)c1nc(C)no1` (configuration not stated), with 119.8%.
On to `Cc1ccc(OCC(=O)NS(=O)(=O)Cc2ccccc2)cc1`, for which the “Percent Effect” value was 1.419%.
The figure for `CC(Oc1cc(Cl)cc(Cl)c1)C(=O)NCCC(=O)N(C)C` (configuration not stated) is 99.28%; for `O=C(c1ccccn1)N1CCC(c2nccn2Cc2ccncc2)CC1` it is 7.014%; for `CCOc1ccccc1OC1CCN(Cc2ccn(C)c(=O)c2)CC1` it is 96.61%.
Take `CCc1nnc(CN(C)CC2CCCCC2)o1`: the “Percent Effect” value is 93.73%.
Turning to `O=C(CS(=O)(=O)Cc1nnnn1C1CC1)NCC1CC1`, the “Percent Effect” value is listed as -6.472%.
The figure for `COCCN1CCC(CNC(=O)C2(c3ccccc3)CCOCC2)C1` (configuration not stated) is 84.82%; for `CS(=O)(=O)N1CCCC12CCCN(S(=O)(=O)c1cccc(F)c1)C2` (configuration not stated) it is 85.55%.
On to `O=C(CC1CC1)N1Cc2nccn2CC(Cn2ncccc2=O)C1` (configuration not stated), for which the “Percent Effect” value is 90.4%.
Then `NCC1Cc2cc(Cl)cc(-c3cncc(C(=O)N4CCCCC4)n3)c2O1` (configuration not stated), with 0.4481%; and `CSCCCNC(=O)C(c1cccc(F)c1)N(C)C` (configuration not stated), with -14.22%; and `Cc1nc(CN2CCC(O)(c3ccccc3F)CC2)c2ccccn12.O=C(O)CC(O)(CC(=O)O)C(=O)O`, with 94.96%.
Then `CN1CCN(Cc2noc(-c3cc(-c4ccccc4F)n[nH]3)n2)CC1`, with -9.744%; and `Nc1cc(-c2ccc(C(=O)O)cc2O)c2cc[nH]c2n1`, with 1.335%.
Then `Cc1nn(C)c(N(C)C)c1CNCc1ccccc1Cn1cncn1`, with 3.483%; and `CNC(=O)NC(=O)COc1c(C(C)=O)ccc(Cl)c1Cl`, with 18.02%; and `COC(=O)C(O)C1CCN(CCc2ccncc2)CC1` (configuration not stated), with -5.946%.
As for `CN1CCN(Cc2c[nH]cn2)CC12CCC(=O)N(CC1CC1)CC2` (configuration not stated), the “Percent Effect” value is -17.33%.
With `O=C(CCc1cc(Cl)no1)N1CCCCC1CCn1ccnc1` (configuration not stated), the “Percent Effect” value is -6.627%.
For the compound `Cc1cccc(Cc2nc3c([nH]2)CCCNC3=O)c1`, the “Percent Effect” value is recorded as -1.705%.
Turning to `Cc1noc(C2CCCN(C(=O)c3cc(Cl)cn3C)C2)n1` (configuration not stated), the “Percent Effect” value turned out to be -4.017%.
As for `Cc1cnn(CCNCc2ccc(OCc3csc(C)n3)cc2)c1`, the “Percent Effect” value is reported as -5.1%.
Then `CCNC(=O)C(C)NC(=O)Nc1ccccc1SCC` (configuration not stated), with -19.41%.
Then `CCS(=O)(=O)N1Cc2ncn(CC3CC3)c2C(COC)C1` (configuration not stated), with 96.93%; and `CN(CCCc1cc(-c2ccc(F)cc2)n(C)n1)CC(N)=O`, with 124.4%.
On to `O=C(CC1CC1)NCc1cn2c(n1)CN(Cc1cccc(F)c1)CC2.O=C(O)C(F)(F)F`, for which the “Percent Effect” value is recorded as 2.246%.
The figure for `COc1cccc2c1OCC(C(=O)N1CCN(S(=O)(=O)N(C)C)CC1)C2` (configuration not stated) is -34.53%; for `Cc1cccc(N2CCc3ncc(CNc4ccccn4)n3CC2)n1.O=C(O)C(F)(F)F.O=C(O)C(F)(F)F` it is 88.27%.
The figure for `COc1nn(C)cc1C(=O)N1CCC(c2ccccc2)C1` (configuration not stated) is 121.1%; for `CCC(C)N(Cc1ccncc1)Cc1ccc(-n2cccn2)cc1` (configuration not stated) it is -9.551%; for `O=C(CC1CCCC1)NCCn1nc2ccccn2c1=O` it is 2.754%.
Then `CS(=O)(=O)c1cncnc1C1CCCNC1.Cl` (configuration not stated), with 112%.
Regarding `CCn1c(Cn2ccnc2)nnc1C1CCN(Cc2ccc(C)o2)CC1`, the “Percent Effect” value is given as -1.566%.
The figure for `COc1ccc(-c2noc(C(=O)NCCN3CCCCC3)n2)cc1OC` is -3.645%; for `c1cn(Cc2nnc(C3CCN(C4CCOCC4)CC3)n2C2CC2)cn1` it is 2.986%; for `CCc1ncc2c(n1)CN(C(=O)COC)C2` it is 5.323%.
Then `CC(C#N)CSc1ccccc1NCC(=O)NC1CCCCC1` (configuration not stated), with -11.09%.
For `CC(C)n1nc2c(cc1=O)CN(Cc1nc(-c3ccoc3)no1)CC2`, the “Percent Effect” value is listed as 17.12%.
